Assay [1] in a line: optical density shifts of acrAB sulA E. coli – strain DRC41, OD650, 48 h, E. coli filamentation inducer project, primary screen (AID 1152).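 Also: E. coli MC1000 strain DRC41 lacking acrAB efflux pump and sulA.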 The settings on record: higher = more signal, called active from +8 up or from −8 down.
The nature of assay [2]: probe aLefty1 binding on compound microarray – biochemical, small-molecule microarray, 635/667 nm fluorescence, primary screen (AID 1153).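 Also: score merges spot fluorescence with signal-to-noise ratio from the scanned slide images.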 The settings on record: higher = more signal.
The nature of assay [3]: plasmodial surface anion channel blockers, osmotic lysis – cell-based, P. falciparum Indochina, OD700, 1 h, primary screen (AID 1154). The settings on record: P. falciparum Indochina infected RBC osmotic lysis, higher = more signal, called active from +8 up or from −8 down.
The nature of assay [4]: plasmodial surface anion channel blockers, osmotic lysis – cell-based, P. falciparum Indochina, OD700, 2 h, primary screen (AID 1155).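 Also: lysis reports solute entry through the parasite surface anion channel PSAC.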 The settings on record: P. falciparum Indochina infected erythrocytes, higher = more signal, called active from +8 up or from −8 down.
A short description of assay [5]: changes in parasitized red cell lysis, either direction – P. falciparum Indochina, OD700, 3 h, PSAC antagonist project, primary screen (AID 1156). The settings on record: P. falciparum-infected erythrocytes, osmotic lysis, higher = more signal, called active from +8 up or from −8 down.
Assay [6] can be described thus: plasmodial surface anion channel blockers, osmotic lysis – cell-based, P. falciparum Indochina, OD700, 18 h, primary screen (AID 1157). The conditions noted are these: P. falciparum Indochina infected erythrocytes, osmotic lysis OD700, 18 h; higher = more signal, called active from +8 up or from −8 down.
A short description of assay [7]: S6 kinase pathway phospho-S6 level changes – cell-based, A549, cytoblot, luminescence, serum-stimulated, primary screen (AID 1158).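 Also: serum-stimulated A549 lung adenocarcinoma cells; signal is phosphorylated S6 detected by cytoblot immunostaining with HRP secondary.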 The settings on record: 5 h, higher = more signal.
The target of assay [8] is NADPH oxidase 2 (Homo sapiens) (UniProt P04839). Briefly: compounds shifting NOX2 Amplex Red fluorescence – cell-based, HEK293-NOX2, PMA-stimulated, NOX inhibitor project, primary screen (AID 1159). Also: test concentration not given here. The settings on record: 45 min, higher = more signal, called active from +8 up or from −8 down.
Sequence of NADPH oxidase 2 (Homo sapiens) (P04839 whole entry, looked up): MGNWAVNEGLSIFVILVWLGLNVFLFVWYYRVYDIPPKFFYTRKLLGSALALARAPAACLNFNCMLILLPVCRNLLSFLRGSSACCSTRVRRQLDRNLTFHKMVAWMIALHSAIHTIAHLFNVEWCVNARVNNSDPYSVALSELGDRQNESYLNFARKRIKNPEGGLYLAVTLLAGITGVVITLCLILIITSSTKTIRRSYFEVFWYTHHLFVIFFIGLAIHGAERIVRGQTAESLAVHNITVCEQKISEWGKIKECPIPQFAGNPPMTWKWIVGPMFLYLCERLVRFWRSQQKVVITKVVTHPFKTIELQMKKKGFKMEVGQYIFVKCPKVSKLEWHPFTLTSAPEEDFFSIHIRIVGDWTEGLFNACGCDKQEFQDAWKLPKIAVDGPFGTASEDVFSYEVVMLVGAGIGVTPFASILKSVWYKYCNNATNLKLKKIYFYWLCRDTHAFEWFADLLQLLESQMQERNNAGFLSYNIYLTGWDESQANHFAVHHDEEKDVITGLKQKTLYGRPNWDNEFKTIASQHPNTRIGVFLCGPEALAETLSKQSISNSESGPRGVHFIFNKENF
Assay [9] addresses NADPH oxidase 4 (Homo sapiens) (UniProt Q9NPH5). Briefly: compounds shifting NOX4 Amplex Red fluorescence – cell-based, HEK293-NOX4, tetracycline-induced, NOX inhibitor project, primary screen (AID 1160). The conditions noted are these: HEK293-NOX4, Amplex Red H2O2 fluorescence, 45 min; higher = more signal, called active from +8 up or from −8 down.
Assay [10] deals with NADPH oxidase 5 (Homo sapiens) (UniProt Q96PH1). Briefly: compounds shifting NOX5 Amplex Red fluorescence – cell-based, HEK293-NOX5, NOX inhibitor project, primary screen (AID 1161). The conditions noted are these: HEK293-NOX5, ionomycin, 45 min, higher = more signal.
Sequence of NADPH oxidase 5 (Homo sapiens) (Q96PH1 whole entry, looked up): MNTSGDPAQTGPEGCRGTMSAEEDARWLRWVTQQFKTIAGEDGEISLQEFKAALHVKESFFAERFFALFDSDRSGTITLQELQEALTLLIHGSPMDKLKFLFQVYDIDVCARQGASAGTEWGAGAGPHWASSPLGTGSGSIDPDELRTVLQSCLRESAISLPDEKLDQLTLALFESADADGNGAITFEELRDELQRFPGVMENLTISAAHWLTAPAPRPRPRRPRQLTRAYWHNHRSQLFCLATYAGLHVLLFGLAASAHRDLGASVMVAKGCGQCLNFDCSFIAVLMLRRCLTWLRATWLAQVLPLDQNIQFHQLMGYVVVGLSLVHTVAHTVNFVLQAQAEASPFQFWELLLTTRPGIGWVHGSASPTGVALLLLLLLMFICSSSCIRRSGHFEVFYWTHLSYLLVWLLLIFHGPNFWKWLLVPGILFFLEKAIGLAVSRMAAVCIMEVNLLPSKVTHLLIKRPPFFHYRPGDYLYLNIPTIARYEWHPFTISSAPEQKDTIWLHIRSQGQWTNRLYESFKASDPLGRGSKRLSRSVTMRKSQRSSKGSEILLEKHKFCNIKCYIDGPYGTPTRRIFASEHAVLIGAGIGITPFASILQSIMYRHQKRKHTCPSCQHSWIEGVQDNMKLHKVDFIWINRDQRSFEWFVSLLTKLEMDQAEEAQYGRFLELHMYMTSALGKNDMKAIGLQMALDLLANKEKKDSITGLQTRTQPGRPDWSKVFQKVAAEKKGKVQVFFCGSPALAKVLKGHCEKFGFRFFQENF
Assay [11] in a line: compound effects on lung adenocarcinoma cell viability – A549, calcein-AM fluorescence, 48 h, basal, profiling panel (AID 1162). Also: test concentration not given here. The conditions noted are these: higher = more signal.
Assay [12] is described as follows: compound effects on differentiated 3T3-L1 adipocyte viability – cell-based, 3T3-L1 adipocytes, calcein-AM fluorescence, 48 h, basal, profiling panel (AID 1163). Also: test concentration not given here. The conditions noted are these: 3T3-L1 adipocytes viability, higher = more signal.
Assay [13] in a line: compound effects on hepatocellular carcinoma cell viability – HepG2, calcein-AM fluorescence, 48 h, basal, profiling panel (AID 1164). Also: test concentration not given here. The settings on record: higher = more signal.
Assay [14] is described as follows: compound effects on multiple myeloma cell viability – MM1S, calcein-AM fluorescence, 48 h, basal, profiling panel (AID 1165). Also: test concentration not given here. The conditions noted are these: higher = more signal.
A short description of assay [15]: calcein-AM signal in unstimulated myeloma cells – cell-based, calcein-AM fluorescence, 48 h, PK04 Diversity Set, profiling panel (AID 1166).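 Also: cells grown under basal conditions without added stimulus; test concentration not given here.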 The settings on record: RPMI8226 myeloma viability, higher = more signal.
The nature of assay [16]: JC-1 mitochondrial signal, unstimulated HepG2 cells – cell-based, JC-1 fluorescence, 24 h, 100 nL compound, profiling panel (AID 1167). Also: test concentration not given here. The conditions noted are these: HepG2 mitochondrial potential, higher = more signal.
Assay [17] can be described thus: JC-1 mitochondrial signal, unstimulated adipocytes – cell-based, JC-1 fluorescence, 3T3-L1 adipocytes, 24 h, 100 nL compound, profiling panel (AID 1168). Also: test concentration not given here. The settings on record: JC-1 mitochondrial fluorescence, higher = more signal, called active from +8 up or from −8 down.
A short description of assay [18]: JC-1 mitochondrial signal, unstimulated myeloma cells – cell-based, JC-1 fluorescence, RPMI8226, 24 h, 100 nL compound, profiling panel (AID 1169). Also: test concentration not given here. The settings on record: JC-1 mitochondrial potential fluorescence, higher = more signal.
Assay [19] in a line: JC-1 mitochondrial signal, unstimulated MM1S myeloma – cell-based, JC-1 fluorescence, 24 h, 100 nL compound, profiling panel (AID 1170). Also: test concentration not given here. The conditions noted are these: MM1S mitochondrial potential, higher = more signal.
Assay [20] can be described thus: resazurin metabolic signal in A549 cells – cell-based, resazurin fluorescence, 24 h, PK04 Diversity Set, profiling panel (AID 1171). Also: test concentration not given here. The conditions noted are these: A549 viability, higher = more signal, called active from +8 up or from −8 down.

The text below walks through data of PubChem BioAssay.

Several values for one entry are separate records, joined by “and”; a condition that tells them apart may be missing. Equal values may be shown once. Activity calls are given as the source filed them.

Sequence of NADPH oxidase 4 (Homo sapiens) (Q9NPH5 whole entry, looked up): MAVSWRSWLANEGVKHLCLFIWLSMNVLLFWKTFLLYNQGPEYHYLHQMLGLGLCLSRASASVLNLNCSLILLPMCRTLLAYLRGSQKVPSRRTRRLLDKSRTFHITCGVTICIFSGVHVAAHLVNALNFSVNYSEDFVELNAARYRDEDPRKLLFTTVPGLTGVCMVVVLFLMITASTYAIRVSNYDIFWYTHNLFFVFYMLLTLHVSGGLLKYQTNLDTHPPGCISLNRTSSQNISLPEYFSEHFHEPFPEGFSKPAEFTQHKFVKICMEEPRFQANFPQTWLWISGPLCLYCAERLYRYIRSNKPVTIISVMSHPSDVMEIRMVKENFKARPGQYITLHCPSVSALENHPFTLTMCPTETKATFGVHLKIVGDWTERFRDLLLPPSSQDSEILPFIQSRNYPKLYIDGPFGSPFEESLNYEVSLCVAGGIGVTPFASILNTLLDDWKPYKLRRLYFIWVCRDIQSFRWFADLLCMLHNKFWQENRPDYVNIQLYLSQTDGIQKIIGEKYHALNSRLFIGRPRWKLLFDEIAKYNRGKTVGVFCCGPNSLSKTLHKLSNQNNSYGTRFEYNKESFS

In the case of `C=CCN(C(=O)C1N(c2c(Cl)cccc2CO)C(=O)C2C(C(=O)O)C3C=CC21O3)c1ccc(OC)cc1` (stereo not given), the z-score in [1] is 0.971 (inactive) and 2.55 (inactive); in assay [3], 2.56 (inactive) and -0.975 (inactive); in [4] it was 0.516 (inactive) and -1.35 (inactive); in [5], 0.336 (inactive) and -0.988 (inactive); in assay [6], 0.287 (inactive) and -1.34 (inactive); in [7], -0.403 and 1.78. Further, the z-score in assay [8] was 0.868 (inactive) and -0.148 (inactive); in assay [9], -0.286 (inactive) and -0.651 (inactive); in assay [10], -0.136 and 0.192; in assay [11] it was -0.211 and 1.87; in [12] it was 1.02 and 0.581; in [13], -0.915 and 1.6. Further, the z-score is 0.972 and -0.224 in assay [14]; -0.998 and 0.529 in assay [15]; -0.877 and 0.862 in [16]; -0.955 (inactive) and 0.659 (inactive) in [17]; -0.106 and -0.544 in assay [18]; 0.644 and 0.576 in assay [19]. The z-score in assay [20] is -0.475 (inactive) and 1.02 (inactive). Moreover, the composite z-score in assay [2] is -1.1 and -0.253.

`CO[C@H]1COC(=O)[C@H](C)NC(=O)CC=C[C@@H](C)[C@H](OC)COC(=O)CC=C[C@@H]1C`: the z-score in assay [1] was 0.343 (inactive); in assay [3], -0.0029 (inactive); in assay [4], 0.147 (inactive); in assay [5] it was 0.597 (inactive); in [6] it was -0.0165 (inactive); in assay [7], -0.248. Moreover, the z-score in assay [8] is 1.45 (inactive); in assay [9], -1.65 (inactive); in assay [10], -0.796; in [11] it was 1.51; in assay [12], 0.459; in assay [13] it was 0.235. Also, the z-score is 0.0144 in assay [14]; 0.417 in [15]; 0.573 in [16]; 0.156 (inactive) in assay [17]; 0.56 in [18]; 1.04 in assay [19]. In addition, the z-score in assay [20] is 0.74 (inactive). Further, in [2], the composite z-score is -0.149.

With `CCCC[C@@H]1CN2[C@H](c3ccc(Br)cc3)[C@@H](C)CC[C@H]2C(=O)O1`, the z-score in [1] is 0.469 (inactive) and -0.0124 (inactive); in [3] it was 1.56 (inactive) and 1.12 (inactive); in assay [4] it was 0.395 (inactive) and 0.586 (inactive); in assay [5], 1.2 (inactive) and -0.241 (inactive); in assay [6] it was 0.492 (inactive) and 0.318 (inactive); in assay [7] it was 0.57 and -0.262. In addition, the z-score in [8] was 0.203 (inactive) and -0.527 (inactive); in assay [9], 0.332 (inactive) and -0.0635 (inactive); in assay [10], -0.884 and -1.79; in assay [11], 1.03 and 0.449; in assay [12], -1.1 and -0.272; in [13], 0.155 and 0.493. The z-score in assay [14] is -1.36 and -0.797; in assay [15], 0.969 and 0.24; in assay [16], 0.134 and -1.42; in assay [17], -0.299 (inactive) and -0.848 (inactive); in assay [18], -0.187 and -0.361; in assay [19], -1.19 and 1.26. Besides, the z-score in [20] was 0.301 (inactive) and 1.49 (inactive). For the same compound, the composite z-score in [2] is -0.308 and -0.0132.

For `C=C(C)C(=O)OC[C@@H]1CN2[C@@H](CC[C@@H](C)[C@@H]2c2ccc(Br)cc2)C(=O)O1`, the z-score in assay [1] was -0.181 (inactive); in assay [3], 1.51 (inactive); in [4], 0.0995 (inactive); in [5] it was 0.289 (inactive); in [6], 0.294 (inactive); in assay [7], 0.525. For the same compound, the z-score was -0.29 (inactive) in assay [8]; 1 (inactive) in assay [9]; 0.481 in assay [10]; 0.254 in assay [11]; -0.2 in assay [12]; 1.08 in assay [13]. In addition, the z-score in [14] is 0.419; in [15] it was 0.427; in [16], 0.642; in assay [17], 0.945 (inactive); in assay [18], -0.28; in assay [19], -0.631. Further, in assay [20], the z-score was 0.173 (inactive). The compound also registered a composite z-score in assay [2] of 0.218.

`C[N+](C)(C)CCCCCCNC(=O)[C@H]1C[C@H]2C(=O)N[C@@H](CCCC[N+](C)(C)C)C(=O)N2[C@H]1c1ccc(O)cc1`: the z-score in [1] is 0.167 (inactive) and 0.234 (inactive); in assay [3], 0.453 (inactive) and 0.892 (inactive); in assay [4], -1.12 (inactive) and 0.591 (inactive); in assay [5], -1.11 (inactive) and -2.09 (inactive); in [6] it was -1.46 (inactive) and 0.0065 (inactive); in assay [7], 0.0304 and -0.109. The z-score in assay [8] was -1.5 (inactive) and 0.235 (inactive); in assay [9], -0.479 (inactive) and 0.249 (inactive); in [10], -3.22 and 0.0348; in assay [11] it was -0.512 and 0.597; in assay [12], 0.222 and -0.596; in [13], -1.45 and -0.367. Further, the z-score in assay [14] was -0.602 and 0.494; in assay [15], -0.149 and -0.0976; in [16], -1.34 and -0.105; in [17], 0.913 (inactive) and 0.345 (inactive); in assay [18] it was -0.169 and 0.432; in assay [19] it was -0.657 and -0.528. Also, the z-score in [20] is -0.673 (inactive) and -0.0771 (inactive). Further, in assay [2], the composite z-score is -0.0523 and -0.127.

For `C[N+](C)(C)CCCCCCNC(=O)[C@@H]1C[C@@H]2C(=O)N[C@@H](CCCC[N+](C)(C)C)C(=O)N2[C@@H]1c1ccc(O)cc1`, the z-score is 0.877 (inactive) and 0.123 (inactive) in assay [1]; 0.973 (inactive) and 1.9 (inactive) in [3]; 0.106 (inactive) and 0.554 (inactive) in assay [4]; -0.0454 (inactive) and 0.0605 (inactive) in assay [5]; -0.115 (inactive) and 0.375 (inactive) in [6]; -0.336 and -0.254 in assay [7]. The z-score in [8] is -0.441 (inactive) and -0.988 (inactive); in assay [9] it was 0.105 (inactive) and -0.431 (inactive); in assay [10], 0.58 and -0.839; in [11] it was 0.602 and 0.107; in [12] it was -0.266 and -0.25; in [13], 0.284 and -0.812. The z-score in assay [14] is 0.814 and -0.514; in [15] it was -0.587 and 0.392; in assay [16], -0.367 and -1.19; in [17], 0.608 (inactive) and 0.109 (inactive); in assay [18], -0.7 and 0.534; in assay [19], -0.778 and -0.749. For the same compound, the z-score in assay [20] was 0.527 (inactive) and 0.818 (inactive). Besides, the composite z-score in assay [2] is -0.0011 and -0.149.
